Ten compounds from PubChem BioAssay (Tox21) can be followed below.

Results filed as inconclusive are left out. A number with no mark means an inactive call. Calls of active or inactive are those of the source. Unless noted, the call rests on the fitted dose curve; in most records, active means well fitted curve in the direction sought with a large enough effect in the repeat runs; inconclusive means weak or mixed curves; inactive means no such curve, though single readings can be large; an effect the other way counts as inactive or inconclusive.

Experiment [1] is described as follows: qHTS assay to identify small molecule agonists of the peroxisome proliferator-activated receptor delta (PPARd) signaling pathway - cell viability counter screen (AID 743211). Further: on the % scale 0 is the no-effect control and ±100 the full control effect; nearly all actives have a fitted effect of over 55% in size. In outline: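 HEK293H PPARd-bla, 3000 cells/well; 5 h preincubation 37C/5% CO2; cpd in DMSO, 17 h 37C; B/G FRET substrate 2 h RT; CellTiter-Glo 30 min RT, luminescence.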
In general terms: qHTS replaces the single test concentration by a dilution series.

Experiment [2] deals with Peroxisome proliferator-activated receptor delta (Homo sapiens) (UniProt Q03181). The experiment is described as follows: qHTS assay to identify small molecule agonists of the peroxisome proliferator-activated receptor delta (PPARd) signaling pathway (AID 743212; calls by dose curve; further: on the % scale 0 is the no-effect control and ±100 the full control effect). The procedure, abridged:
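Tox21 library screened in GeneBLAzer PPARd UAS-bla HEK293H cells. After compound treatment at 37 C, a FRET-based beta-lactamase substrate was applied for 2 h and fluorescence recorded.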

The nature of experiment [3]: qHTS assay to identify small molecule antagonists of the peroxisome proliferator-activated receptor delta (PPARd) signaling pathway - cell viability counter screen (AID 743213). Further: on the % scale 0 is the no-effect control and ±100 the full control effect; nearly all actives have a fitted effect of over 50% in size. In outline: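 CellTiter-Glo was added to PPARd-bla HEK293H wells following 17 h compound treatment in the presence of 300 nM L165041. Luminescence was recorded after 30 min at room temperature.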

Experiment [4] deals with Peroxisome proliferator-activated receptor delta (Homo sapiens) (UniProt Q03181). The experiment can be described thus: qHTS assay to identify small molecule antagonists of the peroxisome proliferator-activated receptor delta (PPARd) signaling pathway (AID 743215; active means well fitted inhibition curve with a large enough effect in the signal ratio in the repeat runs, not every such curve was filed as active; the % refers to the signal ratio;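 further: cells stimulated with agonist L165041 at 300 nM final during compound exposure; series mostly up to about 62 µM; on the % scale 0 is the no-effect control and ±100 the full control effect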). In outline: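 Plated HEK293H PPARd-bla cells rested 5 h at 37 C and 5% CO2. Compound, then agonist L165041 at 300 nM final, was added; 17 h at 37 C followed. Substrate loading, 2 h room temperature, fluorescence measured.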
Peroxisome proliferator-activated receptor delta (Homo sapiens), sequence (Q03181 whole entry, looked up): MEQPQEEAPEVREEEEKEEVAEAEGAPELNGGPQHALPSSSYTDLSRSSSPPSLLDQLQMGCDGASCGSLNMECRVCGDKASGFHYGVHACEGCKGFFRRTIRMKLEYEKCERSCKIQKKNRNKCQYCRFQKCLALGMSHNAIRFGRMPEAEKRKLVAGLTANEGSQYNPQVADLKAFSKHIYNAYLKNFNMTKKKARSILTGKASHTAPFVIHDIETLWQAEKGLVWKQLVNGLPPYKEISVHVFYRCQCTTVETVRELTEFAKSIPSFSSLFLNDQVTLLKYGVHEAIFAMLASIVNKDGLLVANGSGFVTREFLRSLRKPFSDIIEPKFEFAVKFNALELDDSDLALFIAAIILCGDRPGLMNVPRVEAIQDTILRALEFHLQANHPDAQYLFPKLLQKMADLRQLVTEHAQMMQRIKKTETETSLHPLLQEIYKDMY

A short description of experiment [5]: qHTS assay to identify small molecule agonists of the farnesoid-X-receptor (FXR) signaling pathway - cell viability counter screen (AID 743218). Further: on the % scale 0 is the no-effect control and ±100 the full control effect; nearly all actives have a fitted effect of over 45% in size. In outline:
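Viability of FXR-bla HEK 293T cells is measured by ATP-based CellTiter-Glo luminescence following 16 h compound treatment at 37 C and a prior 2 h room-temperature beta-lactamase substrate step.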

Experiment [6] can be described thus: qHTS assay to identify small molecule antagonists of the farnesoid-X-receptor (FXR) signaling pathway - cell viability counter screen (AID 743221; active means well fitted cell-killing curve with a large enough effect in the repeat runs, not every such curve was filed as active; further: on the % scale 0 is the no-effect control and ±100 the full control effect; nearly all actives have a fitted effect of over 50% in size). In outline: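 Luminescence from CellTiter-Glo measures cytotoxicity in GeneBLAzer FXR-UAS-bla HEK 293T cells. Cells were exposed to compounds with 50 uM chenodeoxycholic acid (final) for 16 h at 37 C, in wells also used for the reporter readout.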

Experiment [7] addresses Vitamin D3 receptor (Homo sapiens) (UniProt P11473). The experiment can be described thus: qHTS assay to identify small molecule agonists of the vitamin D receptor (VDR) signaling pathway (AID 743222; calls by dose curve; further: on the % scale 0 is the no-effect control and ±100 the full control effect). The procedure, abridged: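 Fluorescence from cleaved LiveBLAzer B/G FRET substrate served as readout. VDR-bla cells had been treated 16 h at 37C with test compounds in DMSO, following a 4 h settling period, and substrate was loaded for 2 h at RT.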

The target is the same in experiment [8]. The experiment is described as follows: qHTS assay to identify small molecule antagonists of the vitamin D receptor (VDR) signaling pathway (AID 743223; active means well fitted inhibition curve with a large enough effect in the signal ratio in the repeat runs, not every such curve was filed as active; the % refers to the signal ratio; further: on the % scale 0 is the no-effect control and ±100 the full control effect). The procedure, abridged: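 Antagonist mode uses 1alpha,25-dihydroxyvitamin D3 at 3 nM final as stimulus. VDR-bla cells receive compounds in DMSO, incubate 16 h at 37C, then a beta-lactamase FRET substrate for 2 h at room temperature before fluorescence measurement.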

Experiment [9] is described as follows: qHTS assay to identify small molecule agonists of the vitamin D receptor (VDR) signaling pathway - cell viability counter screen (AID 743224). Further: series mostly up to about 63 µM; on the % scale 0 is the no-effect control and ±100 the full control effect; nearly all actives have a fitted effect of over 50% in size. The procedure, abridged: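 Compounds were pin-transferred onto VDR-bla cells plated 4 h earlier; following 16 h incubation at 37C, cell viability was quantified by CellTiter-Glo luminescence after 30 min at room temperature.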

The nature of experiment [10]: qHTS assay to identify small molecule antagonists of the vitamin D receptor (VDR) signaling pathway - cell viability counter screen (AID 743225). Further: on the % scale 0 is the no-effect control and ±100 the full control effect; nearly all actives have a fitted effect of over 50% in size. In outline: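 Read-out: CellTiter-Glo luminescence measured 30 min after reagent addition at room temperature. Cells were VDR-bla HEK 293T exposed 16 h at 37C, 5% CO2, to compound with 3 nM final calcitriol agonist.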
The nature of experiment [11]: qHTS assay to identify small molecule agonists of the NFkB signaling pathway - cell viability counter screen (AID 1159515; calls by dose curve; further: series mostly up to about 61 µM; on the % scale 0 is the no-effect control and ±100 the full control effect; nearly all actives have a fitted effect of over 55% in size). The procedure, abridged:
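Parallel cytotoxicity counter screen in ME-180 cells carrying an NFkB-response-element beta-lactamase reporter, 2,000 cells/well. Compound exposure lasted 5 hr at 37 C, 5% CO2. Cell viability was quantified by CellTiter-Glo luminescence.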

The nature of experiment [12]: qHTS assay to identify small molecule agonists of the endoplasmic reticulum stress response signaling pathway - cell viability counter screen (AID 1159517; calls by dose curve). The procedure, abridged: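 In parallel with the ESRE reporter read, cytotoxicity was scored by CellTiter-Glo luminescence (30 min, room temperature) on HeLa ESRE-bla cells dosed for 5 hr.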
The nature of experiment [13]: qHTS assay to identify small molecule antagonists of the retinoid-related orphan receptor gamma (ROR-gamma) signaling pathway - cell viability counter screen (AID 1159520). In outline: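 Tet-on ROR gamma CHO cells were given compounds for 2 hr, then doxycycline hyclate at 1 uM final, and incubated 16 hr at 37 C. Viability was measured as ATP content by CellTiter-Glo luminescence.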

The target of experiment [14] is Nuclear receptor ROR-gamma (Homo sapiens) (UniProt P51449). The experiment is described as follows: qHTS assay to identify small molecule antagonists of the retinoid-related orphan receptor gamma (ROR-gamma) signaling pathway (AID 1159521; further: nearly all actives have a fitted effect of over 50% in size; further: potency means the concentration at half of the fitted maximal effect). In outline: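 CHO Tet-on RORγ, RORE-luc reporter. Cpd 2 h pre-incubation, then dox hyclate 1 uM final, 16 h, 37 C/5% CO2. ONE-Glo luminescence; decrease = antagonist.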

Experiment [15] can be described thus: qHTS assay to identify small molecule agonists of the AP-1 signaling pathway - cell viability counter screen (AID 1159525; calls by dose curve; further: nearly all actives have a fitted effect of over 55% in size). The procedure, abridged: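 Same-well cytotoxicity counter screen of the Tox21 10K library in ME-180 cells. The readout is ATP-dependent luminescence after 5 h compound treatment. Data are normalised to DMSO and tetra n-octyl ammonium bromide controls.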

Experiment [16] in a line: qHTS assay to identify small molecule agonists of the AP-1 signaling pathway (AID 1159526; calls by dose curve; further: on the % scale 0 is the no-effect control and ±100 the full control effect).
In experiment [17] the target is Bile acid receptor (Homo sapiens) (UniProt Q96RI1). The experiment can be described thus: qHTS assay to identify small molecule agonists of the farnesoid-X-receptor (FXR) signaling pathway (AID 743220; active means well fitted activation curve with a large enough effect in the signal ratio in the repeat runs, not every such curve was filed as active; the % refers to the signal ratio; further: on the % scale 0 is the no-effect control and ±100 the full control effect). In outline:
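FXR-UAS-bla HEK 293T cells carrying a UAS-driven beta-lactamase reporter were plated for 5 h at 37C/5% CO2, then exposed to DMSO-dissolved Tox21 10K compounds for 16 h at 37C. A LiveBLAzer B/G FRET substrate was loaded for 2 h at room temperature before fluorescence reading.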

The target in experiment [18] is Retinoic acid receptor RXR-alpha (Homo sapiens) (UniProt P19793). The experiment can be described thus: qHTS assay to identify small molecule agonists of the RXR signaling pathway (AID 1159527; calls by dose curve; further: on the % scale 0 is the no-effect control and ±100 the full control effect; nearly all actives have a fitted effect of over 35% in size). In outline: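 Read-out: beta-lactamase FRET ratio (405 nm excitation, 460 and 530 nm emission) after 2 hr substrate loading at room temperature. Cells were RXR-alpha-UAS-bla HEK 293T treated with compounds for 16 hr in 2% charcoal-stripped FBS medium.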
Retinoic acid receptor RXR-alpha (Homo sapiens), sequence (P19793 whole entry, looked up): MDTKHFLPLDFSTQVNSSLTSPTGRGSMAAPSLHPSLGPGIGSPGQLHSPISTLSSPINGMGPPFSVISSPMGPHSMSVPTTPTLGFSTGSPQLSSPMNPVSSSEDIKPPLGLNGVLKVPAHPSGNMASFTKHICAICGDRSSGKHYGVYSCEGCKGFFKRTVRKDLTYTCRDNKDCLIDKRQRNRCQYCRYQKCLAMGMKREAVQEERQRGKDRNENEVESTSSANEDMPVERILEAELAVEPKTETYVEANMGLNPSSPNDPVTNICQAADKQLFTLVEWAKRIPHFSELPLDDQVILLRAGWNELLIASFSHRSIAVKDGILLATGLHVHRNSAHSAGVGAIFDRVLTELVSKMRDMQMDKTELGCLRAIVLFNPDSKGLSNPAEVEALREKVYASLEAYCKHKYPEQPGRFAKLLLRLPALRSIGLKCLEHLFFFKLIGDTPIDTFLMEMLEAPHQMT

In experiment [19] the target is Bile acid receptor (Homo sapiens) (UniProt Q96RI1). The experiment is described as follows: qHTS assay to identify small molecule antagonists of the farnesoid-X-receptor (FXR) signaling pathway (AID 743217; active means well fitted inhibition curve with a large enough effect in the signal ratio in the repeat runs, not every such curve was filed as active; the % refers to the signal ratio; further: on the % scale 0 is the no-effect control and ±100 the full control effect). The procedure, abridged:
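Screen of the Tox21 10K library in quantitative HTS format using FXR-UAS-bla HEK 293T reporter cells. Agonist chenodeoxycholic acid, 50 uM final, added with compounds; 16 h incubation at 37 °C; beta-lactamase FRET fluorescence measured.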

The nature of experiment [20]: qHTS assay to identify small molecule agonists of the endoplasmic reticulum stress response signaling pathway (AID 1159516; active means well fitted activation curve with a large enough effect in the signal ratio in the repeat runs, not every such curve was filed as active; the % refers to the signal ratio; further: on the % scale 0 is the no-effect control and ±100 the full control effect). The procedure, abridged: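 Using a HeLa line with an ESRE-driven beta-lactamase gene, agonist activity was measured by FRET substrate fluorescence (460 and 530 nm emission) after cells were treated with compounds for 5 hr at 37 C and 5% CO2.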

Vitamin D3 receptor (Homo sapiens), sequence (P11473 whole entry, looked up): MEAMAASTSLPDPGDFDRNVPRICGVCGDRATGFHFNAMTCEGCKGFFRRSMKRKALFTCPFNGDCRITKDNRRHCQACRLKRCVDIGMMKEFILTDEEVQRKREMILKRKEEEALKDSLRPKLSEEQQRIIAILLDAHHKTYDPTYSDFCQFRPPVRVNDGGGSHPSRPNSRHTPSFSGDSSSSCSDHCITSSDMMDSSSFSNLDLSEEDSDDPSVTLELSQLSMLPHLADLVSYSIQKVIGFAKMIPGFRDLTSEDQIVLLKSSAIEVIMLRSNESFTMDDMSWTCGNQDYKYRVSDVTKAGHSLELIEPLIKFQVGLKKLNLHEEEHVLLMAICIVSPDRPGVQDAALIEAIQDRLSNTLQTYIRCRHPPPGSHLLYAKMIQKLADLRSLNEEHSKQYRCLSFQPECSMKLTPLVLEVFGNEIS
Bile acid receptor (Homo sapiens), sequence (Q96RI1 whole entry, looked up): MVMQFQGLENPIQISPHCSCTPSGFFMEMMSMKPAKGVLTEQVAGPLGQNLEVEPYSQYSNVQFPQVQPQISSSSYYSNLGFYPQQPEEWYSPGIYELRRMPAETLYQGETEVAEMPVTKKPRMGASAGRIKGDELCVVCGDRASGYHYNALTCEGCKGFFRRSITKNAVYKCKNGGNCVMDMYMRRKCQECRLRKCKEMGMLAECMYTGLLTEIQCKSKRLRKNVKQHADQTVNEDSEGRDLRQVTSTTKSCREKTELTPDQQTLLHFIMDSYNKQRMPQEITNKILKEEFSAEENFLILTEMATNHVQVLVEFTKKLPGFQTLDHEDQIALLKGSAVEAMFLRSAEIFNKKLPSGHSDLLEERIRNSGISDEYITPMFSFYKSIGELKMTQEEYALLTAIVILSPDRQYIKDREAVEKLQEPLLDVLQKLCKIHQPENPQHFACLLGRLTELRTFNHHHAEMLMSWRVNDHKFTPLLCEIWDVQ

On to `O=C(O)COC(=O)Cc1ccccc1Nc1c(Cl)cccc1Cl`, for which the Potency result in experiment [1], in [3], in [5], in experiment [6], in experiment [8] and in [9] was “inactive” each time. The Potency entry in [10], in [11], in experiment [13], in [14], in [15] and in [16] was “inactive” throughout. Besides, the result in experiment [2], in [4], in [7] and in experiment [12] was inactive.

Turning to `CCCCCCCC/C=C\CCCCCCCC(N)=O`, the Potency entry in experiment [1], in experiment [3], in experiment [6], in [8], in experiment [9] and in experiment [10] was “inactive” each time. Also, the Potency entry in experiment [11], in experiment [14], in experiment [15] and in experiment [18] was “inactive” in each case. The compound was classed as inactive in [2], in experiment [4], in experiment [17], in experiment [7] and in [12].

Consider `CC(C)=CCCC(C)CC=O` (configuration not stated), for which the Potency entry in experiment [1], in experiment [3], in experiment [5], in experiment [6], in [9] and in experiment [10] was “inactive” each time. The Potency result in experiment [20], in experiment [13], in experiment [14], in [15] and in [16] was “inactive” throughout. Also, the outcome in [19], in experiment [17], in experiment [7] and in [12] was inactive.

Turning to `Cl/C(=C\n1cncn1)c1ccc(Cl)cc1Cl`, the Potency result in experiment [1], in [3], in experiment [5], in [6], in experiment [9] and in experiment [10] was “inactive” each time. Also, the Potency entry in [20], in experiment [13], in experiment [14] and in experiment [15] was “inactive” each time. Moreover, the result in experiment [2] and in experiment [12] was inactive.

Consider `CCCCOC(=O)/C=C\C(=O)OCCCC`, for which the Potency entry in [1], in experiment [3], in experiment [5], in experiment [6], in [8] and in [10] was “inactive” throughout. Also, the Potency entry in experiment [20], in [13], in experiment [14], in [15], in [16] and in [18] was “inactive” in each case. Further, the compound was called inactive in experiment [17], in experiment [7] and in experiment [12].

With `O=C(O)C(c1ccc(Cl)cc1)c1ccc(Cl)cc1`, the Potency entry in experiment [1], in experiment [3], in experiment [5], in experiment [9], in [20] and in experiment [13] was “inactive” in each case. The Potency entry in experiment [14], in experiment [15] and in [16] was “inactive” in each case. Further, the compound was called inactive in [2], in experiment [19], in experiment [17], in [7] and in experiment [12].

For the compound `CC(=O)CC(=O)c1ccccc1`, the Potency entry in [1], in [3], in experiment [5], in [6], in experiment [8] and in experiment [10] was “inactive” each time. Further, the Potency entry in experiment [20], in experiment [13] and in [15] was “inactive” throughout. Besides, the outcome in [2], in experiment [4], in experiment [7] and in experiment [12] was inactive. In addition, in [14], the Potency was 6.9 µM (active).

On to `NCCCN(CCO)CCO`, for which the Potency entry in experiment [1], in experiment [3], in [5], in experiment [6], in experiment [8] and in [9] was “inactive” throughout. Further, the Potency result in experiment [20], in experiment [13], in [14], in [15] and in experiment [18] was “inactive” each time. The result in experiment [2], in [4], in [7] and in experiment [12] was inactive.

As to `COc1ccc2[nH]c(S(=O)Cc3ncc(C)c(OC)c3C)nc2n1` (configuration not stated), the Potency result in experiment [1], in experiment [3], in experiment [5], in experiment [6], in [8] and in experiment [9] was “inactive” throughout. Also, the Potency result in [10], in [14], in experiment [15] and in experiment [16] was “inactive” throughout. For the same compound, the compound was classed as inactive in experiment [2], in experiment [7] and in experiment [12].

As to `O=C(C(=O)c1ccc(Br)cc1)c1ccc(Br)cc1`, the Potency entry in experiment [1], in [3], in experiment [5], in experiment [6], in [8] and in [9] was “inactive” each time. Further, the Potency result in experiment [10] and in experiment [20] was “inactive” throughout. In addition, the outcome in experiment [2], in experiment [4], in [19], in [17], in [7] and in experiment [12] was inactive. In addition, the activity, negative = cytotoxicity in [13] was -5.42% [at 19 µM]. Besides, in experiment [14], the activity change, negative = inhibition is 2.45% [at 19 µM]. In experiment [15], the viability change, negative = cytotoxic is 10.5% [at 15.8 µM]. In [18], the activation is -4.31% [at 15.8 µM].
